Inhibition data for 40 compounds are collected here from PubChem BioAssay.

The term inhibition denotes the drop in the measured response relative to a control, in per cent.

Calls of active or inactive are those of the source.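 Rule for the calls: active = inhibition above the hit cutoff set in the earlier primary screen (cut at about 27% in these data); inactive = the rest.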

The test deals with Protein phosphatase methylesterase 1 (Homo sapiens) (UniProt Q9Y570). Description: human PME-1 methylesterase inhibition confirmation – biochemical, fluorescence polarization, FP-Rh probe, triplicate (AID 2171).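 Note: 0% = enzyme with DMSO and 100% = wells lacking PME-1.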 The note with it: recombinant PME-1, FP-Rh probe fluorescence polarization; at 5.9 µM; active compounds read high. (Polarisation of emitted light reports the rotation of a fluorescent probe.)
Chain of Protein phosphatase methylesterase 1 (Homo sapiens) (Q9Y570 whole entry, looked up): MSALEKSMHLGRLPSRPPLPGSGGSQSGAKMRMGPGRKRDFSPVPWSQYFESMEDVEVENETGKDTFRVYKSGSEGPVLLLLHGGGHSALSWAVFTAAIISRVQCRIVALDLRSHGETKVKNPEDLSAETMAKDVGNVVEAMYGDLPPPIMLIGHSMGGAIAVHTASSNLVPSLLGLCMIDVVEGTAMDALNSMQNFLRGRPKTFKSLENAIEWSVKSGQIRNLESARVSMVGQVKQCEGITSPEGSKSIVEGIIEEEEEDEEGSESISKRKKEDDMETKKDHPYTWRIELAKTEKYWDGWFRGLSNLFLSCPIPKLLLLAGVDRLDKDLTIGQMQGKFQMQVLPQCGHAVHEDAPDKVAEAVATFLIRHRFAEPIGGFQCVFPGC
Take `COC(=O)c1ccc(NC(=O)Nc2ccc(OC)cc2)cc1`: the inhibition is 23.2% (inactive).

Turning to `CC(C)c1ccc2[nH]c(O)c(N=NC(=O)c3cccc(S(=O)(=O)N4CCCCC4)c3)c2c1`, the inhibition is 58.3% (active). The same measure for `CCCC(=O)NC(c1ccccc1Cl)c1c(O)ccc2ccccc12` (stereo not given): 58.5% (active); for `CCN(CC)C(=S)Sc1c(-c2ccccc2)c2cc(Cl)ccc2[nH]c1=O`: 39.7% (active); for `Nc1c(N2CCCC2)cc(Cl)c2nonc12`: 18.8% (inactive). The same measure for `CC(=O)Oc1c(I)cc(I)cc1C(=O)Nc1ccc(Cl)cc1`: 66.8% (active).

For `Cc1ccc(C(=O)N/N=C/c2ccc(-c3ccc(Br)cc3[N+](=O)[O-])o2)o1`, the inhibition is 33.1% (active).

On to `Fc1cccc2sc(Nc3nnc(-c4ccccc4)o3)nc12`, for which the inhibition is 33% (active). To `COc1cc2c(cc1OC)C(c1cc(Br)ccc1F)N(C(=O)CCl)CC2` (stereo not given) belongs 51.5% (active); to `COc1ccc(/C(C)=C2/SC(=S)N(CCC(=O)O)C2=O)cc1`, 4.27% (inactive); to `CCOC(=O)N1CC=C2C(C#N)=C(N)C(C#N)(C#N)[C@H](c3ccccc3OCC)[C@H]2C1`, 90.5% (active). In the case of `CCCC(=Nc1ccc(N)cc1)C1=C(O)C(C(=O)OC)C(C)(C)CC1=O` (stereo not given), the inhibition is 4.48% (inactive). On to `C=CCn1c(SCC(=O)N2CCCC2=O)nc2sc(CC)cc2c1=O`, for which the inhibition is 11.2% (inactive). With `COc1cccc(Oc2ccc(S(=O)(=O)N3CCCC3)cc2[N+](=O)[O-])c1`, the inhibition was 21.4% (inactive). The same measure for `CCCCn1c(/C=N/Nc2nc3ccccc3[nH]2)nc2ccccc21`: 61.3% (active); for `COc1ccc(-c2csc(NC(=O)Nc3ccccc3)n2)cc1`: 25.6% (inactive). The same measure for `Cc1ccc2nc(/C(C#N)=C/c3ccc(O)c(O)c3)[nH]c2c1`: 17.9% (inactive).

Regarding `CCC(CNc1cc(OC)cc2cccnc12)NC1CCCCC1` (stereo not given), the inhibition is 9.75% (inactive). The same measure for `Fc1cccc2sc(Nc3nc4cc5c(cc4s3)OCO5)nc12`: 76.3% (active); for `COc1cc(/C=N/Nc2nc3ccccc3s2)cc([N+](=O)[O-])c1O`: 72.5% (active). As for `O=c1ccc2cc3c([nH]c4ccc(Br)cc43)oc-2c1O`, the inhibition was -63.1% (inactive). Turning to `COc1cc(/C=N/NC(=O)[C@H](Cc2c[nH]c3ccccc23)NC(=O)OCC(C)C)cc([N+](=O)[O-])c1O`, the inhibition was 35.9% (active).

`COc1ccc2[nH]c3c(N4CCc5ccccc5C4)ncnc3c2c1`: the inhibition is 30.2% (active).

Regarding `CCOc1cc(/C=C2\N=C(SCC)SC2=O)cc([N+](=O)[O-])c1OC(C)=O`, the inhibition is 47.5% (active). Regarding `N[C@H](CSCc1ccccc1)C(=O)Nc1ccc([N+](=O)[O-])cc1`, the inhibition was -1.96% (inactive). On to `COc1ccc2noc3c2c1C(=O)c1ccccc1-3`, for which the inhibition is 22.2% (inactive). In the case of `O=C(O)c1cc(NN=C2c3ccccc3-c3ccccc32)ccc1Cl`, the inhibition was 41.9% (active).

As to `CCC(=O)NC(c1ccccc1Cl)c1c(O)ccc2ccccc12` (stereo not given), the inhibition was 53.2% (active). To `CC(C)c1ccc2[nH]c(O)c(N=NC(=O)c3ccc(CSc4nncn4C)cc3)c2c1` belongs 104% (active). For `O=C(Nc1cccc(-c2csc(Nc3ccccc3)n2)c1)c1cc([N+](=O)[O-])cc(C(F)(F)F)c1`, the inhibition was 23% (inactive). The same measure for `COc1ccc(-c2oc(NC(=O)CCl)c(C#N)c2-c2ccc(OC)cc2)cc1`: 22.7% (inactive); for `COc1ccc(-c2cc(-c3ccc(C)cc3)n[nH]2)c(O)c1`: 37.7% (active); for `CC1=NN(c2ccc(C)c(C)c2)C(=O)C1C(c1cccc(O)c1)C1C(=O)N(c2ccc(C)c(C)c2)N=C1C` (stereo not given): 15.3% (inactive). To `COc1ccc2ccc3c(c2c1)N=C[C@]1(O3)N(C)c2ccccc2C1(C)C` belongs 5.96% (inactive); to `COc1ccc(C2CC(c3ccc(OC)c(OC)c3)=NN2S(C)(=O)=O)cc1` (stereo not given), 22.9% (inactive). The same measure for `CCOC(=O)C(C)On1c(-c2ccccc2)nc2ccc([N+](=O)[O-])cc21` (stereo not given): 34.2% (active); for `CCCCCCC(=O)Nc1nc(C)c(-c2csc(Nc3cc(OC)ccc3OC)n2)s1`: 65% (active); for `C=CCn1c(NS(=O)(=O)c2ccccc2)c(S(=O)(=O)c2ccc(C)cc2)c2nc3ccccc3nc21`: 8.89% (inactive). In the case of `Oc1c(Br)cc(C=Nc2ccc3nc(-c4ccccc4)[nH]c3c2)c(O)c1Br`, the inhibition was 5.82% (inactive). Regarding `Cc1cc(O)c(NC(=S)NC(=O)c2ccc(-c3ccc(Cl)cc3)o2)cc1C`, the inhibition was 42.2% (active).
